Reference: PubChem BioAssay (Tox21)
A number with no mark means an inactive call. Records with an inconclusive call do not appear. Where a call stands in place of a potency, no number is given. Active and inactive are the calls of the source. Unless noted, the call rests on the fitted dose curve.

Key:
[1] = Nuclear factor erythroid 2-related factor 2/antioxidant responsive element (Nrf2/ARE) small molecule agonists: qHTS cell viability counter screen in human keratinocytes (AID 1919968; active means well fitted curve in the direction sought with a large enough effect in the repeat runs; an effect the other way counts as inactive or inconclusive; further: nearly all actives have a fitted effect of over 55% in size; further: potency means the concentration at half of the fitted maximal effect)
Procedure, shortened: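 In human HaCaT keratinocytes stably expressing an ARE-driven luciferase, compound exposure lasted 23 h at 37 C under 5% CO2. Viable cells are quantified with a protease-based fluorogenic reagent (CellTiter-Fluor) read 1 h after addition.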

[2] = Nuclear factor erythroid 2-related factor 2/antioxidant responsive element (Nrf2/ARE) small molecule agonists: luciferase reporter gene qHTS assay in human keratinocytes (AID 1919969); further: nearly all actives have a fitted effect of over 35% in size
[3] = biological target: Gonadotropin-releasing hormone receptor (Homo sapiens) (UniProt P30968); experiment: Human gonadotropin-releasing hormone receptor (GnRHR) small molecule agonists, calcium flux assay in GnRHR-HEK293 cells (AID 1920063); further: nearly all actives have a fitted effect of over 35% in size
Sequence of Gonadotropin-releasing hormone receptor (Homo sapiens) (P30968 whole entry, looked up): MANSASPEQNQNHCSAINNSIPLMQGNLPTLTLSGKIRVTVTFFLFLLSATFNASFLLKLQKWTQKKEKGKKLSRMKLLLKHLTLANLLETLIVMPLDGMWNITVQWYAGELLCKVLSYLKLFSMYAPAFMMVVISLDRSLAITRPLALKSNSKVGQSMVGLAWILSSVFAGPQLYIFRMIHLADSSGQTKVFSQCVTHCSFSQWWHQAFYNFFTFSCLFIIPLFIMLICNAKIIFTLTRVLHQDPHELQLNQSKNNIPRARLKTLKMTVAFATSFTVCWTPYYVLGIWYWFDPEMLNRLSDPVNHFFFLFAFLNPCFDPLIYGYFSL
Procedure, shortened: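 Intracellular calcium rise is the read-out: engineered human GnRHR HEK293 cells, dye-loaded, are exposed to DMSO-dissolved compounds and fluorescence at Ex/Em 480/540 is tracked for 3 min.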

[4] = biological target: KiSS-1 receptor (Homo sapiens) (UniProt Q969F8); experiment: Human kisspeptin (KISS1R) small molecule agonists, calcium flux assay in KISS1R-HEK293 cells (AID 1920064; active means well fitted curve in the direction sought with a large enough effect in the repeat runs; an effect the other way counts as inactive or inconclusive)
Sequence of KiSS-1 receptor (Homo sapiens) (Q969F8 whole entry, looked up): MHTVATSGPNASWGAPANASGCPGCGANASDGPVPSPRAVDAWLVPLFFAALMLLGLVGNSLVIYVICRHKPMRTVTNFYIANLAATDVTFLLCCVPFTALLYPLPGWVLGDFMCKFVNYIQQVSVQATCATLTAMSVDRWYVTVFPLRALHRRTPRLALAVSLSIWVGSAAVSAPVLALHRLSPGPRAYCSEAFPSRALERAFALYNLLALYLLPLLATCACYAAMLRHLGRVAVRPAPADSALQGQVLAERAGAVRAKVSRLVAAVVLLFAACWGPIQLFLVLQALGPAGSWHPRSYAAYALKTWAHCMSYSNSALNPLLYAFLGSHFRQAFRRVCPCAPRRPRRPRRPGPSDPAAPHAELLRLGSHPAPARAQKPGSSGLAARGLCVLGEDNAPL
Procedure, shortened: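 Concentration-response testing used 15 concentrations in triplicate on human KISS1R-expressing HEK293 cells. Calcium-dependent fluorescence (Ex/Em 480/540) was followed kinetically for 3 min after compound transfer.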

[5] = G protein-coupled receptor (GPCR) small molecule agonists, calcium flux assay: HEK293 wild type cell line counter screen (AID 1920065)
Procedure, shortened: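 Fluorescence intensity signals activation. After overnight (18 h) culture and a 1 h calcium dye load at 37 C, compounds are added by pin tool and the plate read at 480/540 nm for 3 min in 1 s steps.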

[6] = p53 small molecule agonists, cell-based qHTS assay with human liver microsomes (AID 1963577)
Procedure, shortened: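 p53RE-bla cells, 4,000/well, compound added after 5 h, with human liver microsomes 0.5 mg/mL and NADPH 0.5 mg/mL final; 16 h at 37 C, then LiveBLAzer 2 h RT, fluorescence.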

[7] = p53 small molecule agonists, cell-based qHTS assay with rat liver microsomes (AID 1963578)
Procedure, shortened: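 p53RE-bla cells, 4,000/well, pre-incubated 5 h, then given compounds plus rat liver microsomes (0.5 mg/mL final) and NADPH (0.5 mg/mL final). Incubation 16 h at 37 C; beta-lactamase reporter read by LiveBLAzer fluorescence after 2 h at room temperature.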

[8] = p53 small molecule agonists, cell-based qHTS assay with human liver microsomes: qHTS cell viability counter screen (AID 1963579); further: nearly all actives have a fitted effect of over 45% in size
Procedure, shortened: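 p53RE-bla cells, 4,000/well, dosed 5 hours after plating, with human liver microsomes (0.5 mg/mL final) plus NADPH (0.5 mg/mL final), 16 hours at 37 C. Viability read as CellTiter-Glo luminescence after 30 min at room temperature.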

[9] = p53 small molecule agonists, cell-based qHTS assay with rat liver microsomes: qHTS cell viability counter screen (AID 1963580); further: nearly all actives have a fitted effect of over 45% in size
Procedure, shortened: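 Cytotoxicity counter screen: intracellular ATP measured by CellTiter-Glo luminescence in the same wells as the beta-lactamase reporter read, on HCT-116 p53RE-bla cells exposed 16 h at 37 C to compounds with rat liver microsomes and NADPH, each 0.5 mg/mL final.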

[10] = p53 small molecule agonists, cell-based qHTS assay: qHTS cell viability counter screen (AID 1963581); further: nearly all actives have a fitted effect of over 45% in size
Procedure, shortened: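 Luminescence from CellTiter-Glo, reflecting ATP content, serves as the cytotoxicity measure; it is taken after the 2 h reporter substrate step in HCT-116 p53RE-bla cells dosed for 16 h at 37 C.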

[11] = p53 small molecule agonists, cell-based qHTS assay (AID 1963582; active means well fitted activation curve with a large enough effect in the signal ratio in the repeat runs, not every such curve was filed as active; the % refers to the signal ratio)
Procedure, shortened: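 After plating, p53RE-bla cells sat 5 h in the incubator; compounds or DMSO vehicle were pinned in; a 16 h incubation at 37 C followed; FRET substrate was added and, 2 h later at RT, fluorescence was measured.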

[12] = cAMP Responsive Elements (CRE) small molecule agonists, cell-based qHTS assay (AID 1963590)
Procedure, shortened: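 Compound exposure lasted 3 h at 37 C/5% CO2 in CRE-bla HEK 293T cells grown in assay medium with 10% dialyzed FBS and 25 mM HEPES. Reporter signal came from LiveBLAzer B/G FRET substrate, 2 h, room temperature.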

[13] = cAMP Responsive Elements (CRE) small molecule antagonists, cell-based qHTS assay (AID 1963591; active means well fitted inhibition curve with a large enough effect in the signal ratio in the repeat runs, not every such curve was filed as active; the % refers to the signal ratio)
Procedure, shortened: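 Stimulation used NKH477 at a final 0.25 uM for 3 h in compound-treated CRE-bla HEK293T cells, seeded 18 h beforehand. Reporter activity was measured with LiveBLAzer B/G FRET substrate after 2 h at room temperature.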

[14] = biological target: Beta-2 adrenergic receptor (Homo sapiens) (UniProt P07550); experiment: Adrenergic beta2 receptor (ADRB2) small molecule antagonists, cell-based qHTS assay (AID 1963592); further: nearly all actives have a fitted effect of over 50% in size; further: potency means the concentration at half of the fitted maximal effect
Sequence of Beta-2 adrenergic receptor (Homo sapiens) (P07550 whole entry, looked up): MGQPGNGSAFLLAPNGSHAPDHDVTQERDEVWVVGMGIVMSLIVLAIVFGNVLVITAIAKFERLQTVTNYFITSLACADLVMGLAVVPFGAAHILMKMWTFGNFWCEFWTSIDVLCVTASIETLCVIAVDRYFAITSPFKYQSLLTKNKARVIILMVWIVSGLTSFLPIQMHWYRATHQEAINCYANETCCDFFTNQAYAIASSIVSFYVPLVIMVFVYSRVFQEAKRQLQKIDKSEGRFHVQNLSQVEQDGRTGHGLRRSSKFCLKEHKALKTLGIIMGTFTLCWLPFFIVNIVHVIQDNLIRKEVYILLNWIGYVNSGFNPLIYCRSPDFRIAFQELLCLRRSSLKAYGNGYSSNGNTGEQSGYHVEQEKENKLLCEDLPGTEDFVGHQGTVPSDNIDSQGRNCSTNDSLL
Procedure, shortened: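 Assay format: CHO-ADRB2 cells, 18-20hr seeding at 37C/5% CO2, then compound plus 1nM isoproterenol agonist mix for 0.5hr RT. Homogeneous time-resolved fluorescence cAMP detection after 1hr, expressed as 665/615 nm ratio.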

[15] = biological target: D(2) dopamine receptor (Homo sapiens) (UniProt P14416); experiment: Dopamine D2 receptor (DRD2) small molecule agonists, cell-based qHTS assay (AID 1963594); further: nearly all actives have a fitted effect of over 35% in size
Sequence of D(2) dopamine receptor (Homo sapiens) (P14416 whole entry, looked up): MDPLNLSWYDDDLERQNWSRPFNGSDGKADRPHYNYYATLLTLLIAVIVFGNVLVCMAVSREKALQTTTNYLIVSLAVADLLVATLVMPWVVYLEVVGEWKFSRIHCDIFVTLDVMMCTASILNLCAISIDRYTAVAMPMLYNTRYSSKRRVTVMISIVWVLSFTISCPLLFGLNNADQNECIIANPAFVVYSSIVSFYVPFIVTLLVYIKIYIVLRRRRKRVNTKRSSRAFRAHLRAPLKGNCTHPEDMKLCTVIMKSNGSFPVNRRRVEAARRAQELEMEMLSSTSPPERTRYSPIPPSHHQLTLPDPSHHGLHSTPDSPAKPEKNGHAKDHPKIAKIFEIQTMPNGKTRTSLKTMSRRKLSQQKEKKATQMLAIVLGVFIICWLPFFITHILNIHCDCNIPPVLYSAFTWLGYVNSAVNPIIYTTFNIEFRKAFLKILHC
Procedure, shortened: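 HEK293 cells stably expressing human DRD2, pre-treated with PDE inhibitor Ro20-1724 (0.1 mM final) and compound 10 min at room temperature, then stimulated with NKH477 (200nM […]) for 30 min. cAMP read by HTRF (665/620 nm).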

[16] = biological target: D(2) dopamine receptor (Homo sapiens) (UniProt P14416); experiment: Dopamine D2 receptor (DRD2) small molecule antagonists, cell-based qHTS assay (AID 1963595; active means well fitted inhibition curve with a large enough effect in the signal ratio in the repeat runs, with a control signal flat; the % refers to the signal ratio; further: potency means the concentration at half of the fitted maximal effect)
Procedure, shortened: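 HEK293 cells stably expressing DRD2, preincubated with 0.1 mM Ro20-1724 and compounds 10 min, were stimulated with 200 nM NKH477 plus 12 nM quinpirole for 30 min at room temperature; cAMP measured by HTRF (665/620 nm).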

[17] = biological target: Muscarinic acetylcholine receptor M1 (Homo sapiens) (UniProt P11229); experiment: Cholinergic receptor muscarinic 1 (CHRM1) small molecule antagonists, cell-based qHTS assay (AID 1963588); further: nearly all actives have a fitted effect of over 40% in size
Sequence of Muscarinic acetylcholine receptor M1 (Homo sapiens) (P11229 whole entry, looked up): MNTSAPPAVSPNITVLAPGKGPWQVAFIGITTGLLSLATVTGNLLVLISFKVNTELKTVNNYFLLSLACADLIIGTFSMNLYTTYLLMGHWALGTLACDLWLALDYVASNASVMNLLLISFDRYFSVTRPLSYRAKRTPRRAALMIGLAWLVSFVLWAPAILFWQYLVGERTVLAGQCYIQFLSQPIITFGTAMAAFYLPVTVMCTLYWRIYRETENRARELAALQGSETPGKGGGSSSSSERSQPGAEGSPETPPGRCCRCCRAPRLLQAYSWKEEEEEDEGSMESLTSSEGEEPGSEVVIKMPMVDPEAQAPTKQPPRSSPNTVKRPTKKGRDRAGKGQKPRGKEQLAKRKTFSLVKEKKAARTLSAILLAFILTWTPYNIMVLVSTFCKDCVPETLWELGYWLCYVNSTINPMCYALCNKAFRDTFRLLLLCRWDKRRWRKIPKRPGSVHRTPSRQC
Procedure, shortened: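 Compounds were tested at 15 concentrations in three independent runs. Dye-loaded CHRM1-CHO cells were exposed 5 min at room temperature before stimulation by acetylcholine added at 50nM. Intracellular calcium was read kinetically on FDSS for 3 min.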

[18] = biological target: Muscarinic acetylcholine receptor M1 (Homo sapiens) (UniProt P11229); experiment: Cholinergic receptor muscarinic 1 (CHRM1) small molecule agonists, cell-based qHTS assay (AID 1963589); further: nearly all actives have a fitted effect of over 35% in size
Procedure, shortened: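 Fluorescent calcium dye reports M1 activation in stably transfected CHO cells. Compounds, 15 concentrations, added after 1 h dye loading at 37 C; kinetic reading at 1 sec intervals.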

[19] = biological target: 5-hydroxytryptamine receptor 2A (Homo sapiens) (UniProt P28223); experiment: 5-hydroxytryptamine receptor 2A (HTR2A) small molecule antagonists, cell-based qHTS assay (AID 1963586); further: nearly all actives have a fitted effect of over 45% in size
Sequence of 5-hydroxytryptamine receptor 2A (Homo sapiens) (P28223 whole entry, looked up): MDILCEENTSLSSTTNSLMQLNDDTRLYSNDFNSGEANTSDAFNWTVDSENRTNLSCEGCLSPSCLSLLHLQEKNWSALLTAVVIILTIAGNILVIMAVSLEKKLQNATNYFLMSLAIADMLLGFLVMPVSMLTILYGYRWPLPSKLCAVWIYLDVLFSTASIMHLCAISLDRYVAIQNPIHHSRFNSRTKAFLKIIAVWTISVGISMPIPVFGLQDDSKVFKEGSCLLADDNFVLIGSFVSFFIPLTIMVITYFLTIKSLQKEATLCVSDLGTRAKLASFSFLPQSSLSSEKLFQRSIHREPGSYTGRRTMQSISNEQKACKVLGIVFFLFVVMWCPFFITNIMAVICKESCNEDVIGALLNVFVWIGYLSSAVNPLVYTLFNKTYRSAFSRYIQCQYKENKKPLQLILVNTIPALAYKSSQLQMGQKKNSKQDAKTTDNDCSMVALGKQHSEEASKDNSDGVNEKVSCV
Procedure, shortened: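 CHO cells stably expressing human HTR2A were plated for 18 h at 37 C, then loaded with calcium dye for 1 h. Compounds were preincubated 5 min at room temperature before DOI (4 nM solution) was added. Kinetic fluorescence was read for 3 min.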

[20] = biological target: 5-hydroxytryptamine receptor 2A (Homo sapiens) (UniProt P28223); experiment: 5-hydroxytryptamine receptor 2A (HTR2A) small molecule agonists, cell-based qHTS assay (AID 1963587); further: nearly all actives have a fitted effect of over 30% in size
Procedure, shortened: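 CHO cells stably expressing human HTR2A, plated 18 h, loaded with calcium dye 1 h at 37 C. Agonist mode: compounds added and intracellular calcium fluorescence recorded kinetically for 2 min at 1 sec intervals.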

Row | SMILES | Potency [1] | Potency [2] | Potency [3] | outcome [4] | outcome [5] | Potency [6] | Potency [7] | Potency [8] | Potency [9] | Potency [10] | Potency [11] | Potency [12] | Potency [13] | Potency [14] | Potency [15] | Potency [16] | Potency [17] | Potency [18] | Potency [19] | Potency [20]
1 | COc1cc(C(=O)NC2CCCNC2)cc(OC)c1OC (stereo not drawn) | inactive | inactive | inactive | inactive | inactive | inactive | inactive | inactive | inactive | inactive | inactive | inactive | inactive | inactive | inactive | – | – | – | – | –
2 | CC(=O)CCCCn1c(=O)c2c(ncn2C)n(C)c1=O | inactive | inactive | inactive | inactive | inactive | inactive | inactive | inactive | inactive | inactive | inactive | inactive | inactive | inactive | inactive | inactive | – | – | – | –
3 | CCCOc1ccc(C(=O)OCCN(CC)CC)cc1N | inactive | inactive | inactive | inactive | inactive | inactive | inactive | inactive | inactive | inactive | inactive | inactive | inactive | inactive | inactive | inactive | – | – | – | –
4 | Cc1nc2n(c(=O)c1CCN1CCC(c3noc4cc(F)ccc34)CC1)CCCC2 | inactive | inactive | inactive | inactive | inactive | inactive | inactive | inactive | inactive | inactive | inactive | inactive | inactive | – | inactive | – | – | – | – | –
5 | CCN(CC)CCc1nc(-c2ccccc2)no1 | inactive | inactive | inactive | inactive | inactive | inactive | inactive | inactive | inactive | inactive | inactive | inactive | – | – | inactive | inactive | inactive | inactive | – | –
6 | O=c1[nH]c(=O)n([C@H]2C[C@H](O)[C@@H](CO)O2)cc1I | inactive | inactive | inactive | inactive | inactive | inactive | inactive | inactive | inactive | inactive | inactive | inactive | – | inactive | inactive | inactive | – | – | – | –
7 | CCn1cc(C(=O)O)c(=O)c2cc(F)c(N3CCNCC3)nc21 | inactive | inactive | inactive | inactive | inactive | inactive | inactive | inactive | inactive | inactive | inactive | inactive | inactive | – | inactive | inactive | – | – | – | –
8 | Cc1ccc(C(=O)c2ccc(CC(=O)O)n2C)cc1 | inactive | inactive | inactive | inactive | inactive | inactive | inactive | inactive | inactive | inactive | inactive | – | inactive | inactive | inactive | inactive | – | – | – | –
9 | CC(=O)[C@@]1(O)CC[C@H]2[C@@H]3C[C@H](C)C4=CC(=O)CC[C@]4(C)[C@H]3CC[C@@]21C | inactive | inactive | inactive | inactive | inactive | inactive | inactive | inactive | inactive | inactive | inactive | – | – | inactive | inactive | inactive | – | – | – | –
10 | Cc1cccc(C)c1OCC(C)N (stereo not drawn) | inactive | inactive | inactive | inactive | inactive | inactive | inactive | inactive | inactive | inactive | inactive | – | – | – | – | inactive | – | – | – | –
11 | CCN1CCN(c2cc3c(cc2F)c(=O)c(C(=O)O)cn3C2CC2)CC1 | inactive | inactive | inactive | inactive | inactive | inactive | inactive | inactive | inactive | inactive | inactive | – | – | – | inactive | inactive | – | – | – | –
12 | C[n+]1ccccc1/C=N/O | inactive | inactive | inactive | inactive | inactive | inactive | inactive | inactive | inactive | inactive | inactive | inactive | inactive | – | inactive | inactive | – | – | – | –
13 | CN(Cc1cc(Br)cc(Br)c1N)C1CCCCC1 | 16.8 µM (active) | inactive | inactive | inactive | inactive | inactive | inactive | inactive | inactive | inactive | inactive | inactive | – | inactive | inactive | inactive | – | – | – | –
14 | Oc1ccccc1Cc1ccccc1O | inactive | inactive | inactive | inactive | inactive | inactive | inactive | inactive | inactive | inactive | – | inactive | inactive | inactive | inactive | inactive | inactive | inactive | inactive | inactive
15 | O=Cc1ccc(F)c(Br)c1 | inactive | inactive | inactive | inactive | inactive | inactive | inactive | inactive | inactive | inactive | – | inactive | inactive | inactive | inactive | inactive | inactive | inactive | inactive | inactive
16 | COc1cc(N)c(Cl)cc1C(=O)NC1CCN(CCCOc2ccc(F)cc2)CC1OC (stereo not drawn) | inactive | inactive | inactive | inactive | inactive | inactive | inactive | inactive | inactive | inactive | inactive | – | – | 23.7 µM (active) | inactive | 11.9 µM (active) | – | – | – | –
